{
  "source": "PubChem BioAssay AID602393",
  "about": "(Broad Institute, 2012)",
  "note": "Screen size: about 350,000 compounds; about 7,000 (2%) were called active. Shown is part of a subset that was picked to be rich in actives. A number with no mark means an inactive call. Cut-off read from the data, not from the text of the source: active = activation above about 40%; inconclusive = no clear call, values can overlap the other calls; inactive = below that.",
  "data": [
    {"test": "Bmi1 luciferase reporter increase in mESCs, primary screen, esBAF inhibitor project, mouse ES cells, Bmi1 luciferase knock-in, single point (AID 602393);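 note: 0% = median of the plate's neutral control wells and 100% = double that signal; a rise in the Bmi1 reporter signal indicates esBAF inhibition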", "settings": "24 h, at 12.5 µM, stronger effect = higher value, 100% = twice the neutral-well signal", "values": [
      {"smiles": "CCOc1ccc(C(=O)Nc2c3c(nn2-c2ccccc2)CS(=O)(=O)C3)cc1", "reporter increase": "-0.973%"},
      {"smiles": "CCOc1cc(/C=C2\\SC(N3CCCCC3)=NC2=O)ccc1O", "reporter increase": "30.3%"},
      {"smiles": "CO[C@@H]1CN(C)C(=O)c2cc(NS(=O)(=O)CC(F)(F)F)ccc2OC[C@H](C)N(Cc2ccccn2)C[C@@H]1C", "reporter increase": "0.135%"},
      {"smiles": "O=C(CN1CCOCC1)N[C@@H]1CC[C@@H](CCNC(=O)C2CCCCC2)O[C@@H]1CO", "reporter increase": "0.276%"},
      {"smiles": "CCCNC(=O)[C@@H]1[C@@H](CO)[C@@H]2Cn3c(ccc(/C=C/c4ccccc4)c3=O)[C@H]1N2CCC", "reporter increase": "-5.3%"},
      {"smiles": "Cc1cc(NC(=O)CSc2nc3c(cc2C#N)CCCCC3)no1", "reporter increase": "-7.82%"},
      {"smiles": "Cc1noc(C)c1CCC(=O)O", "reporter increase": "-5.69%"},
      {"smiles": "O=C(Nc1ccc2c(c1)CCC2)c1ccc(Br)s1", "reporter increase": "21.7%"},
      {"smiles": "COc1ccc(-c2cnc3c(c2)C(=O)N([C@@H](C)CO)C[C@@H](C)[C@H](CN(C)C)O3)cc1", "reporter increase": "-2.94%"},
      {"smiles": "S=C(NCCC1=CCCCC1)Nc1ccccc1", "reporter increase": "51.5% (active)"},
      {"smiles": "COc1ccc2nc(N3C(=O)C(O)=C(C(=O)c4ccco4)C3c3ccco3)sc2c1", "note": "(stereo not given)", "reporter increase": "-10.8%"},
      {"smiles": "O=c1oc2cc(O)ccc2cc1-c1ccc(F)cc1", "reporter increase": "47.3% (active)"},
      {"smiles": "CCOC(=O)c1c(C)oc(C)c(C(=O)OCC)c1=O", "reporter increase": "-9.85%"},
      {"smiles": "CCOC(=O)C1(Cc2ccccc2C)CCCN(S(C)(=O)=O)C1", "note": "(stereo not given)", "reporter increase": "-5.66%"},
      {"smiles": "Cc1nn(-c2ccccc2)c(Cl)c1/C=N/NC(=O)c1nn(C)cc1[N+](=O)[O-]", "reporter increase": "52.5% (active)"},
      {"smiles": "CN1c2ccc(-c3ccccc3F)cc2[C@H]2[C@H](CCN2C(=O)Nc2cc(F)ccc2F)[C@H]1CO", "reporter increase": "7.83%"},
      {"smiles": "COc1ccc(Nc2oc(-c3ccccc3Cl)nc2C#N)cc1", "reporter increase": "11.5%"},
      {"smiles": "C/C(=N\\Nc1nc2ccccc2[nH]1)c1cccs1", "reporter increase": "67.6%"},
      {"smiles": "Cc1cccc(NC(=O)c2ccc3ccccc3n2)n1", "reporter increase": "25.2%"},
      {"smiles": "COc1ccc(NC(=O)N(C)C[C@H]2OCCCC[C@@H](C)Oc3ccc(NS(=O)(=O)c4ccc(F)cc4)cc3C(=O)N([C@@H](C)CO)C[C@@H]2C)cc1", "reporter increase": "1.41%"},
      {"smiles": "Cc1ccc(-c2csc(NC(=O)C3=COCCO3)n2)cc1C", "reporter increase": "43.9% (active)"},
      {"smiles": "CCC(C(=O)OC)n1cnc2c(oc3ccccc32)c1=O", "note": "(stereo not given)", "reporter increase": "2.51%"},
      {"smiles": "CCc1ccc(NC(=O)C(=O)NNC(=O)c2cccs2)cc1", "reporter increase": "12.8%"},
      {"smiles": "COc1ccc(NC(=O)N[C@H]2CC[C@@H](CCNS(=O)(=O)c3cccc(Cl)c3)O[C@H]2CO)cc1", "reporter increase": "1.55%"},
      {"smiles": "COCC1CCN(C(=O)c2ccc3oc(Cc4ccccc4)nc3c2)C1", "note": "(stereo not given)", "reporter increase": "22.8%"},
      {"smiles": "c1ccc(-c2ccc(OCCN3CCOCC3)cc2)cc1", "reporter increase": "50.5% (active)"},
      {"smiles": "CCOC(=O)CN1C(=O)C(=O)c2cc(C)ccc21", "reporter increase": "-5.46%"},
      {"smiles": "Cc1ccc(S(=O)(=O)N[C@@H]2CC[C@H](CCNC(=O)C3CCOCC3)O[C@@H]2CO)cc1", "reporter increase": "3.97%"},
      {"smiles": "Cc1ccoc1C(=O)Nc1cccc(Oc2ccccc2)c1", "reporter increase": "69.9% (active)"},
      {"smiles": "COc1ccccc1/C=N/Nc1nc(C)c(C(C)=O)s1", "reporter increase": "43.3% (active)"},
      {"smiles": "CN(C)c1ccc(CNC23CN4CN(CN(C4)C2)C3)cc1", "reporter increase": "2.1%"},
      {"smiles": "COc1cccc(C(=O)Nc2ccc3c(c2)C(=O)N(C)[C@@H]2CC[C@H](CC(=O)NCCCN4CCOCC4)O[C@H]2CO3)c1", "reporter increase": "6.81%"},
      {"smiles": "CC(C)C#Cc1ccc2c(c1)O[C@@H](CN(C)C(=O)C1CC1)[C@H](C)CN([C@H](C)CO)S2(=O)=O", "reporter increase": "3.19%"},
      {"smiles": "Cc1cccc(N(CC(=O)N2CCOCC2)S(C)(=O)=O)c1", "reporter increase": "0.817%"},
      {"smiles": "C[C@@H]1CCCCO[C@H](CN(C)C(=O)CCCN(C)C)[C@H](C)CN([C@@H](C)CO)C(=O)c2cc(NS(=O)(=O)c3ccc(Cl)cc3)ccc2O1", "reporter increase": "2.25%"},
      {"smiles": "CCCNC(=O)N(C)C[C@H]1Oc2cc(-c3ccncc3)ccc2S(=O)(=O)N([C@H](C)CO)C[C@@H]1C", "reporter increase": "6.74%"},
      {"smiles": "CCOC(=O)C1(Cc2cccc(OC)c2)CCN(C(C)CC(C)(C)O)CC1", "note": "(stereo not given)", "reporter increase": "-4.88%"},
      {"smiles": "C[C@@H]1CN([C@H](C)CO)C(=O)c2cc(NC(=O)CCCN(C)C)ccc2O[C@@H](C)CCCCO[C@H]1CN(C)CC1CCCCC1", "reporter increase": "-2.94%"},
      {"smiles": "Cc1ccccc1OCC(=O)Nc1ccc2c(c1)ncn2C", "reporter increase": "68.1% (active)"},
      {"smiles": "COc1ccc(NS(=O)(=O)c2ccc3oc(SCC(N)=O)nc3c2)cc1", "reporter increase": "4.52%"},
      {"smiles": "Cc1nc(N)sc1-c1ccccc1", "reporter increase": "0.609%"},
      {"smiles": "COc1ccc(NC(=O)Nc2ccc3c(c2)C(=O)N([C@H](C)CO)C[C@@H](C)[C@H](CN(C)C(=O)Cc2ccccc2)OCCCC[C@H](C)O3)cc1", "reporter increase": "15.2%"},
      {"smiles": "COc1ccc(C(=O)Nc2sc(C)c(C)c2CN2CCOCC2)cc1", "reporter increase": "98.6% (active)"},
      {"smiles": "Cc1noc(C)c1S(=O)(=O)Nc1ccc2c(c1)C(=O)N([C@H](C)CO)C[C@@H](C)[C@@H](CN(C)Cc1ccccc1)OCCCC[C@@H](C)O2", "reporter increase": "3.09%"},
      {"smiles": "C[C@@H]1CN([C@H](C)CO)S(=O)(=O)c2ccc(C#CC3CCCC3)cc2O[C@@H]1CN(C)Cc1ccccc1C(=O)O", "reporter increase": "-3.9%"},
      {"smiles": "CCC(=O)N1[C@H](C(=O)NCc2ccc(F)cc2)[C@@H](CO)[C@@H]2Cn3c(ccc(C4=CCCCC4)c3=O)[C@@H]21", "reporter increase": "-5.62%"},
      {"smiles": "CCOC(=O)c1[nH]c2c(c1C)C(=O)CC(c1ccc(N(C)C)cc1)C2", "note": "(stereo not given)", "reporter increase": "51.2% (active)"},
      {"smiles": "Cc1nn2c(=O)cc(COC(=O)c3ccc(NC(=O)C(C)(C)C)cc3)nc2s1", "reporter increase": "2.43%"},
      {"smiles": "Fc1ccccc1-c1cc2cc3c(cc2cn1)OCO3", "reporter increase": "16.5%"},
      {"smiles": "COc1ccc(-c2nnc(SC(=O)N3c4ccccc4Sc4ccccc43)o2)cc1", "reporter increase": "2.78%"},
      {"smiles": "COc1cc(OC)cc(C(=O)NNC(=O)Cc2cccs2)c1", "reporter increase": "3.48%"},
      {"smiles": "COc1ccc(C2=NN(C(=O)c3ccccc3C(=O)O)C(c3ccccc3O)C2)cc1", "note": "(stereo not given)", "reporter increase": "74.8% (active)"},
      {"smiles": "COc1ccc(-c2ccc3c(c2)O[C@H](CN(C)Cc2ccccc2C(=O)O)[C@H](C)CN([C@@H](C)CO)S3(=O)=O)cc1", "reporter increase": "4.05%"},
      {"smiles": "CCCNC(=O)C[C@@H]1C[C@@H]2c3cc(N(C)C)ccc3O[C@@H]2[C@H](CO)O1", "reporter increase": "1.01%"},
      {"smiles": "O=C1N=C(N2CCOCC2)CS1", "reporter increase": "0.767%"},
      {"smiles": "Brc1ccccc1C1N=C(c2ccccc2)NO1", "note": "(stereo not given)", "reporter increase": "54.3% (active)"},
      {"smiles": "O=c1c2c(nc3n1CCCCC3)sc1c(O)cccc12", "reporter increase": "-22.9%"},
      {"smiles": "Cc1c(C(N)=O)sc2ncn(CCOc3ccccc3)c(=O)c12", "reporter increase": "16.1%"},
      {"smiles": "COc1ccc(/C=N/NC(=O)C2CC2)c(OC)c1OC", "reporter increase": "-5.72%"},
      {"smiles": "CC(C)C#Cc1cnc2c(c1)C(=O)N([C@@H](C)CO)C[C@@H](C)[C@H](CN(C)C(=O)CCN1CCCCC1)O2", "reporter increase": "0.29%"},
      {"smiles": "CC(=O)Nc1ccc2c(c1)C(=O)N(C)[C@H]1CC[C@@H](CC(=O)NCC3CC3)O[C@H]1CO2", "reporter increase": "9.13%"},
      {"smiles": "CCC(=O)N1C[C@@H](C)[C@H](OC)CN(C)C(=O)c2ccc(NC(=O)Nc3ccccc3)cc2OC[C@@H]1C", "reporter increase": "-0.74%"},
      {"smiles": "COc1cccc(NC(=O)N[C@@H]2C=C[C@H](CC(=O)NCc3ccccn3)O[C@H]2CO)c1", "reporter increase": "-1.55%"},
      {"smiles": "Cc1noc(C)c1-c1ccc(C(=O)NCc2ccncc2)c2occc12", "reporter increase": "8.81%"},
      {"smiles": "COc1ccc(CN2C(=O)C(C)S/C2=N/N=C/c2ccco2)cc1", "note": "(stereo not given)", "reporter increase": "70.2% (active)"},
      {"smiles": "CCc1ccc(NC(=O)Cn2ncn3c(cc4ccccc43)c2=O)cc1", "reporter increase": "-6.55%"},
      {"smiles": "CCCCN(CC)CCCNC(=O)c1ccc(CSc2nc3ccncc3[nH]2)cc1", "reporter increase": "0.105%"},
      {"smiles": "Cc1ccc(Nc2ncnc3c2cnn3C)c(C)c1", "reporter increase": "-6%"},
      {"smiles": "CC1CCCC(C)N1C(=O)CN1CCN(c2nc(-c3ccc(F)cc3)cs2)CC1", "note": "(stereo not given)", "reporter increase": "7.37%"},
      {"smiles": "CCC(=O)N1[C@@H]2c3ccc(-c4ccc(F)cc4)c(=O)n3C[C@H]1[C@H](CO)[C@H]2C(=O)N(C)C", "reporter increase": "-3.81%"},
      {"smiles": "C[C@H](CO)N1C[C@H](C)[C@H](CN(C)Cc2ccncc2)Oc2ccc(N(C)C)cc2C1=O", "reporter increase": "-1.91%"},
      {"smiles": "O=C(Nc1cccnc1Cl)c1cc(-c2ccccc2O)on1", "reporter increase": "65% (active)"},
      {"smiles": "CS(=O)(=O)Nc1ccc2c(c1)[C@@H]1C[C@H](CC(=O)NCc3cc(F)ccc3F)O[C@@H](CO)[C@@H]1O2", "reporter increase": "1.97%"},
      {"smiles": "O=C(NCC1CCCCC1)NCC1CCCCC1", "reporter increase": "44.8% (active)"},
      {"smiles": "C[C@@H]1CN([C@@H](C)CO)C(=O)CCCn2cc(nn2)CO[C@@H]1CN(C)Cc1ccccc1C(=O)O", "reporter increase": "-3.04%"},
      {"smiles": "O=C(NCCNc1ccccc1[N+](=O)[O-])c1ccccc1F", "reporter increase": "62.1% (active)"},
      {"smiles": "O=C(CSCc1cccs1)N1CCCC1", "reporter increase": "33.4%"},
      {"smiles": "CCc1nnc(SCc2cccc(F)c2)nc1CC", "reporter increase": "-1.92%"},
      {"smiles": "C[C@@H](NC(=O)[C@@H]1[C@@H](CO)[C@@H]2Cn3c(ccc(C4=CCCCC4)c3=O)[C@@H]2N1C)c1ccccc1", "reporter increase": "1.48%"},
      {"smiles": "Brc1ccc2nc(-c3ccccc3)c(Cc3ccccc3)n2c1", "reporter increase": "18%"}
    ]}
  ]
}
